{"source": "PubChem BioAssay (NCI)", "note": "This is part of a sample that, as a whole, favours compounds with a hit. Of some 83,000 tested, about 20% had one in any assay.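 Activity criterion: percent growth below 10, measured after cells in 96-well plates were exposed to a single compound concentration for 48 hours.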 Active and inactive are the calls of the source."}
{"system": "RPMI-8226 leukemia", "test": "NCI-60 one-dose screen, 48 h (100 = growth as untreated, 0 = no growth, -100 = all killed)", "details": "10 µM", "procedure": "Growth inhibition of the RPMI-8226 human tumor cell line is measured as a screen for anti-cancer activity. Cells are grown in 96 well plates and exposed to the test compound for 48 hours. Compounds are tested at a single concentration, which is 10^-5 M for most compounds. The reported endpoint is percent growth (GI% or GIPRCNT), where numbers from 0 - 100% represent growth inhibition, and numbers from -100% - 0 represent cell death. For example, a value of 40 represents 60% growth inhibition. A value of 0 means no net growth occurred over the course of the experiment. A value of -40 indicates 40% of cells at the beginning of the experiment died by the end of the experiment. A value of -100 means all cells are dead at the end of the experiment.\nNCI-60 Human Tumor Cell Lines Screen was performed using the standard one-dose NCI protocol, which is described in more detail at https://dtp.cancer.gov/discovery_development/nci-60/default.htm.\nCompounds with GIPRCNT values below 10 were considered active. Activity score was based on GIPRCNT using the following formula: […]\nScore is 0 for GIPRCNT values of 100 or above, 50 for GIPRCNT values of 0, and 100 for GIPRCNT values of -100."}
{"smiles": "Cc1cc(Cl)nc(N(CCCNc2ccnc3cc(Cl)ccc23)Cc2cccs2)n1", "growth": "-48.5% (active)"}
{"smiles": "COc1cc(/C(=C2/O[C@@H]([C@H]3COC(C)(C)O3)[C@H]3OC(C)(C)O[C@@H]23)c2ccc3ccccc3c2)cc(OC)c1OC", "growth": "36.8% (inactive)"}
{"smiles": "CC(C)=CCc1cc(O)cc2c1OC(C=C(C)C)C1=C2C(=O)C2=C(C1=O)S(=O)(=O)CCN2", "note": "(stereo not given)", "growth": "51.4% (inactive)"}
{"smiles": "COc1ccc2c(c1)nc(N)c1c3cccnc3cn21", "growth": "34.3% (inactive)"}
{"smiles": "O=c1oc2cc(OS(=O)(=O)c3ccccc3)ccc2c2c1CCCCC2", "growth": "23.4% (inactive)"}
{"smiles": "CCOC(=O)N1C=CC2C=CC1C1C=CC=CC2N1C(=O)OCC", "note": "(stereo not given)", "growth": "89.5% (inactive)"}
{"smiles": "O=C1/C(=C\\c2ccccc2)CN(C(=O)c2ccccc2F)C/C1=C\\c1ccccc1", "growth": "-40.3% (active)"}
{"smiles": "CN(C)C=Nc1cc(Cl)ccc1Cl", "growth": "98.9% (inactive)"}
{"smiles": "Cc1nc2ccc(CN(C)c3ccc(C(=O)N[C@@H](CCC(=O)O)C(=O)O)s3)cc2c(=O)[nH]1", "growth": "56.6% (inactive)"}
{"smiles": "O=c1[nH]c(-c2ccc(Cl)cc2)nc2sc3c(c12)CCCC3", "growth": "96.7% (inactive)"}
{"smiles": "c1ccc([I+]c2ccccc2)cc1", "growth": "46.7% (inactive)"}
{"smiles": "CCN1CCC2(CC1)OC(c1ccccc1)C(c1ccccc1)O2", "note": "(stereo not given)", "growth": "101% (inactive)"}
{"smiles": "Nc1nc(N)c2c(ccc3nccc32)[nH]1", "growth": "43.2% (inactive)"}
{"smiles": "CCOC(=O)N1C/C(=C/c2ccc(Cl)cc2)C(=O)/C(=C/c2ccc(Cl)cc2)C1", "growth": "-11.6% (active)"}
{"smiles": "COc1ccc(-c2nc3sc(-c4ccccc4)c(-c4ccccc4)n3c2/C=C/C(=O)c2ccccn2)cc1", "growth": "45.7% (inactive)"}
{"smiles": "COc1cc2nc(Nc3cccc(NC(C)=O)c3)nc(N)c2cc1OC", "growth": "55.7% (inactive)"}
{"smiles": "COc1cc(NC(=O)CCSc2nc3ccc(Cl)cc3c(=O)n2Cc2ccccc2)cc(OC)c1OC", "growth": "42.5% (inactive)"}
{"smiles": "Clc1ccc(/C=C2\\CCCC3=C2N=C2SC=NN2C3c2ccc(Cl)cc2)cc1", "note": "(stereo not given)", "growth": "-12.1% (active)"}
{"smiles": "Cc1ccc(Nc2nnc(-c3cc(-c4ccncc4)n(-c4ccccc4)n3)s2)cc1", "growth": "38.6% (inactive)"}
{"smiles": "N=C(N)c1ccc(-c2ccc(-c3cccs3)s2)cc1", "growth": "-30.9% (active)"}
{"smiles": "CC1(C)Cc2c(sc3ncn4nc(-c5ccc(O)cc5)nc4c23)CO1", "growth": "57.7% (inactive)"}
{"smiles": "Cc1ccc(-c2nc(/C=C3/C(=O)N(C)c4ccc(F)cc43)c3ccccn23)cc1", "growth": "115% (inactive)"}
{"smiles": "COc1ccc2c(c1)-c1c(c3cc(OC)ccc3n(CCN(C)C)c1=O)C2=O", "growth": "-14.9% (active)"}
{"smiles": "COc1ccc(/C=C2/CN(C(=O)c3ccc(C)cc3)C/C(=C\\c3ccc(OC)cc3)C2=O)cc1", "growth": "-6.11% (active)"}
{"smiles": "O=C1OCC2=C1C(c1cccc(Cl)c1)c1cc3c(cc1N2CCO)OCCO3", "note": "(stereo not given)", "growth": "20.2% (inactive)"}
{"smiles": "COc1cc(Cl)cc(-c2nn(-c3cccc(NC(=O)Nc4cc(C(F)(F)F)cc(C(F)(F)F)c4)c3)cc2-c2ccncc2)c1", "growth": "-17.5% (active)"}
{"smiles": "CCCCCCNC(=O)Oc1ccc(/C(=C(/CC)Cc2ccccc2)c2ccc(OCCN3CCCCC3)cc2)cc1", "growth": "68.2% (inactive)"}
{"smiles": "c1ccc2c(-c3nc(N4CCOCC4)c4c5c(sc4n3)CCCCCC5)cccc2c1", "growth": "112% (inactive)"}
{"smiles": "O=S(=O)(NCCCNc1nccc(-c2c(-c3ccc(F)cc3)nc3sccn23)n1)c1ccc(F)cc1", "growth": "32.1% (inactive)"}
{"smiles": "COc1cccc(Cn2c(-c3nonc3N)nc3ccccc32)c1", "growth": "4.9% (active)"}
{"smiles": "CCCCCCCCN(CCCCCCCC)CCCCCCCCCN1CCCc2cc(OC)ccc21", "growth": "65.9% (inactive)"}
{"smiles": "O=C(Nc1cccc(Cl)c1)Nc1nccs1", "growth": "91.1% (inactive)"}
{"smiles": "c1ccc([C@H]2CN3CCSC3=N2)cc1", "growth": "110% (inactive)"}
{"smiles": "Nc1c(C(=O)Nc2ccccc2)sc2nc3c(cc12)CCCC3", "growth": "15.4% (inactive)"}
{"smiles": "COc1ccc(C2CC(c3ccc(N(C)C)cc3)=NN2c2ccc(S(N)(=O)=O)cc2)cc1", "note": "(stereo not given)", "growth": "34.1% (inactive)"}
{"smiles": "C#Cc1ccc(-n2c(/C=C/c3ccc4ccccc4c3)nc3ncccc3c2=O)cc1", "growth": "-8.86% (active)"}
{"smiles": "COc1ccccc1CNCCN1C(=O)c2ccc3c4c(ccc(c24)C1=O)C(=O)N(CCNCc1ccccc1OC)C3=O", "growth": "-67.7% (active)"}
{"smiles": "Oc1[nH]c2cc(Cl)ccc2c1/C=c1/ccc2c(c1)N=C(c1cc(F)cc(F)c1)N=2", "growth": "-4.53% (active)"}
{"smiles": "COc1cccc(NC(=O)c2sc3nc4c(cc3c2N)C(O)CCC4)c1", "note": "(stereo not given)", "growth": "7.49% (active)"}
{"smiles": "CCCCCCCCCCCCCCCCCCOCC(COCCOCC[N+]1(CCCCCC(=O)[O-])CCCC1)Oc1ncccn1", "note": "(stereo not given)", "growth": "2.22% (active)"}
